Experimental data: the supplement of paper PMC11732987, “Enantioselective OTUD7B fragment discovery through chemoproteomics screening and high-throughput optimisation” (Communications Chemistry, 2025)

What was measured:
Assay in all cases: log2 ratio of Biotin-Ahx-Ub-VS probe labelling (fragment/DMSO); higher = less target engagement (more negative = stronger competition), active = hit call of the paper (q ≤ 0.05, log2 ratio ≤ -1)
Details in all cases: compound concentration: 200 uM; treatment time: 3 h
[1] = molecular target: USP34 (UniProt Q70CQ2)
Outline: (§1)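 HEK293T lysate, 495 µg per sample in Tris/CHAPS/IGEPAL buffer with protease inhibitors, was treated in triplicate with fragment at 200 µM or vehicle for 3 h and then with Biotin-Ahx-Ub-VS at 0.5 µM final for 1 h. Labelled DUBs were NeutrAvidin-enriched, digested with LysC and trypsin, and run by diaPASEF LC-MS/MS. Spectronaut label-free quantities were global-median-normalised, and values are average log2 fragment/vehicle ratios by unpaired t-test on proteins with ≥2 unique peptides.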

[2] = molecular target: T1, USP36 (UniProt Q9P275)
T1 sequence (whole entry): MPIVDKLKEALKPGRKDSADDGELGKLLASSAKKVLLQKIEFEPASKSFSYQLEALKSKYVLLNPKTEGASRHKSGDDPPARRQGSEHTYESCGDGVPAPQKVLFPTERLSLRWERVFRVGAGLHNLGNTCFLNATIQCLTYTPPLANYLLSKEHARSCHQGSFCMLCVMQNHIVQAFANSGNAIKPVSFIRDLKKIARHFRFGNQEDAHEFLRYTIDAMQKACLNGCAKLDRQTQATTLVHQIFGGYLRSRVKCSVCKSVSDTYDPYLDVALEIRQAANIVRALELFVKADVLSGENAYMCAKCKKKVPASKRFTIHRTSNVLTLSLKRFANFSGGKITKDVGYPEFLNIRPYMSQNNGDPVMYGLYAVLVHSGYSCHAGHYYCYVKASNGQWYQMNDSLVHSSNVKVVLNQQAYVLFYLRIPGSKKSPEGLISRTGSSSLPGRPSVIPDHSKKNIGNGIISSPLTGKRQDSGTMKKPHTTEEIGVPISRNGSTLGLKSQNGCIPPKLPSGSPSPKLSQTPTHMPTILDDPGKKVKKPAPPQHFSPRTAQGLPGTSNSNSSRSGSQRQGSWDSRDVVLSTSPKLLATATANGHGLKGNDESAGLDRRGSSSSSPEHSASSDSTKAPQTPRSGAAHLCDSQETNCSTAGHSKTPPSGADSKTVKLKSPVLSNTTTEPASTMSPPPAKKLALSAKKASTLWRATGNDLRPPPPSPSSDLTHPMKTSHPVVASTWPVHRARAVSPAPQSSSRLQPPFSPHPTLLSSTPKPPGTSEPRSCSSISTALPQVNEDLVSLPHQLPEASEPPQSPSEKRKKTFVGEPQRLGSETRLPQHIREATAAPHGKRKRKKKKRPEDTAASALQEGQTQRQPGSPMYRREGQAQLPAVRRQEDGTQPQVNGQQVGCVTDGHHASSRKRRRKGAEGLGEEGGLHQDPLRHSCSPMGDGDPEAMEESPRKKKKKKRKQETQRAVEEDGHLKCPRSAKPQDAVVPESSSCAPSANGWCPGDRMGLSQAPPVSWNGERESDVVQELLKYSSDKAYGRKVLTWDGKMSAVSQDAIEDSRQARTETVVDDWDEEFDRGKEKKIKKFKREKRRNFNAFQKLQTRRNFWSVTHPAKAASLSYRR
Outline: as §1

[3] = molecular target: T2, USP38 (UniProt Q8NB14)
T2 sequence (whole entry): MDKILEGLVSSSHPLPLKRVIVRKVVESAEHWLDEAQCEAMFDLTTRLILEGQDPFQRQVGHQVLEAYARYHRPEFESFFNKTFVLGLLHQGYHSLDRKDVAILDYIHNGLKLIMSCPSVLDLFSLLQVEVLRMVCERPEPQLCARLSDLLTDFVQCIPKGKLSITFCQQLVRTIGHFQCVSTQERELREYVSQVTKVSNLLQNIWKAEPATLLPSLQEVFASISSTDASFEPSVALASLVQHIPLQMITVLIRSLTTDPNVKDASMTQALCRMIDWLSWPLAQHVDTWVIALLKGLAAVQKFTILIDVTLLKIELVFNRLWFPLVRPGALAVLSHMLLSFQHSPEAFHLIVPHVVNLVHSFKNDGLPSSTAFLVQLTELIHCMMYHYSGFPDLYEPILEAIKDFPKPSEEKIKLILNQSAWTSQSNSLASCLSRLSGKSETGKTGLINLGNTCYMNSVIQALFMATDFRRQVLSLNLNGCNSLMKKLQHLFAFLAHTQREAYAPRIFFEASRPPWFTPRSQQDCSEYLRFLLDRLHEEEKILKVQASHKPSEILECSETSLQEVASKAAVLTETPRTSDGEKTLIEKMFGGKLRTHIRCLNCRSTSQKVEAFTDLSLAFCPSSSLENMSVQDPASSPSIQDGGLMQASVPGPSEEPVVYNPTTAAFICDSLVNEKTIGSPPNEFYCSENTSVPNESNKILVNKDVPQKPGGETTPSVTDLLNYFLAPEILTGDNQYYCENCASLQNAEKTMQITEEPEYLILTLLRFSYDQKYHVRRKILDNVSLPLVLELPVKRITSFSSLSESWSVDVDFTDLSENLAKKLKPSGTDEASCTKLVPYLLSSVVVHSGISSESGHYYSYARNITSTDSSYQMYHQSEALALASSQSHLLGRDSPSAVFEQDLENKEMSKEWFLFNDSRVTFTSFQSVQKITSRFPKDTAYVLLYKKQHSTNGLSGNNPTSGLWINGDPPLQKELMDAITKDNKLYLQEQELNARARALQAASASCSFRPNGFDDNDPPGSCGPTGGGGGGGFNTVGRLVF
Outline: as §1

[4] = molecular target: T3, USP39 (UniProt Q53GS9)
T3 sequence (whole entry): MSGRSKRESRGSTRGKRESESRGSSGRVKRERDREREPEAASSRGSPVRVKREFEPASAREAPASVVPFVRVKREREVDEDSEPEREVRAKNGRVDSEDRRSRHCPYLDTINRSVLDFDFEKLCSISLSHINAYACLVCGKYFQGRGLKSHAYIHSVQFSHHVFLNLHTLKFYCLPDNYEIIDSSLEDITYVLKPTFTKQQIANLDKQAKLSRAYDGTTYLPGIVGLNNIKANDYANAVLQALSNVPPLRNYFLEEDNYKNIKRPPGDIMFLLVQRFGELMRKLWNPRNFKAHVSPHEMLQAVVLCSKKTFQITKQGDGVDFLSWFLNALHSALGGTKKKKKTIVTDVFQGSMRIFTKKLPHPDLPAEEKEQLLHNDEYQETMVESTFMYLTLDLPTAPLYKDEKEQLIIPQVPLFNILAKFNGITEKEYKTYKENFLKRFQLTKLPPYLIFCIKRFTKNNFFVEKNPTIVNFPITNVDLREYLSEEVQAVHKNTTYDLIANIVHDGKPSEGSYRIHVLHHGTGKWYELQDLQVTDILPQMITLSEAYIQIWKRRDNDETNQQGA
Outline: as §1

[5] = molecular target: T4, USP4 (UniProt Q13107)
T4 sequence (whole entry): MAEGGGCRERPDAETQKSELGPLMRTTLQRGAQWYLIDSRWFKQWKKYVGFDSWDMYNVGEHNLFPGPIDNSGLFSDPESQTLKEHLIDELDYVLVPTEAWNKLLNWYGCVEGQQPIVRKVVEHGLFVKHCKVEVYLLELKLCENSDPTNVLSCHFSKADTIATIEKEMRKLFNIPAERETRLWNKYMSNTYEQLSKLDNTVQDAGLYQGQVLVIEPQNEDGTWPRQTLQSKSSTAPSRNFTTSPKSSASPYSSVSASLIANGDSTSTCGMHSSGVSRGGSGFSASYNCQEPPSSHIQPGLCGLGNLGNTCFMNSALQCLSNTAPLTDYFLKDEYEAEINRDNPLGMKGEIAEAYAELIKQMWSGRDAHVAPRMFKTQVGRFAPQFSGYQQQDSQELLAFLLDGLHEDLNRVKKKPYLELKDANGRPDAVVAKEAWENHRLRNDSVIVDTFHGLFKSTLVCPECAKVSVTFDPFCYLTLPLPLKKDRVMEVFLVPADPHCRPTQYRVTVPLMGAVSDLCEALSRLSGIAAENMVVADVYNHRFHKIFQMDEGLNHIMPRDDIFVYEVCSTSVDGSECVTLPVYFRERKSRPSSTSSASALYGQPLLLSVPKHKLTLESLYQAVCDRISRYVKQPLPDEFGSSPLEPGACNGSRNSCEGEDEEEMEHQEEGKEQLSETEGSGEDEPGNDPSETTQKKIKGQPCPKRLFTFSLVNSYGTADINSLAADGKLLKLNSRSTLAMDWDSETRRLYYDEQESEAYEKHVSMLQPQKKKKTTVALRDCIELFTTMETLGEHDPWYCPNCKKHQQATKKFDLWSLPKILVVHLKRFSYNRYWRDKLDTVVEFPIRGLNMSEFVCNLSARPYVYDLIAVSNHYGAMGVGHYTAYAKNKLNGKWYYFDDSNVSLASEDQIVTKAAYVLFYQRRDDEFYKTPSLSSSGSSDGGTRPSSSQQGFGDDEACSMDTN
Outline: as §1

Measured: log2 ratio of Biotin-Ahx-Ub-VS probe labelling

Chain of USP34 (Q70CQ2 whole entry, the tested form may be a part): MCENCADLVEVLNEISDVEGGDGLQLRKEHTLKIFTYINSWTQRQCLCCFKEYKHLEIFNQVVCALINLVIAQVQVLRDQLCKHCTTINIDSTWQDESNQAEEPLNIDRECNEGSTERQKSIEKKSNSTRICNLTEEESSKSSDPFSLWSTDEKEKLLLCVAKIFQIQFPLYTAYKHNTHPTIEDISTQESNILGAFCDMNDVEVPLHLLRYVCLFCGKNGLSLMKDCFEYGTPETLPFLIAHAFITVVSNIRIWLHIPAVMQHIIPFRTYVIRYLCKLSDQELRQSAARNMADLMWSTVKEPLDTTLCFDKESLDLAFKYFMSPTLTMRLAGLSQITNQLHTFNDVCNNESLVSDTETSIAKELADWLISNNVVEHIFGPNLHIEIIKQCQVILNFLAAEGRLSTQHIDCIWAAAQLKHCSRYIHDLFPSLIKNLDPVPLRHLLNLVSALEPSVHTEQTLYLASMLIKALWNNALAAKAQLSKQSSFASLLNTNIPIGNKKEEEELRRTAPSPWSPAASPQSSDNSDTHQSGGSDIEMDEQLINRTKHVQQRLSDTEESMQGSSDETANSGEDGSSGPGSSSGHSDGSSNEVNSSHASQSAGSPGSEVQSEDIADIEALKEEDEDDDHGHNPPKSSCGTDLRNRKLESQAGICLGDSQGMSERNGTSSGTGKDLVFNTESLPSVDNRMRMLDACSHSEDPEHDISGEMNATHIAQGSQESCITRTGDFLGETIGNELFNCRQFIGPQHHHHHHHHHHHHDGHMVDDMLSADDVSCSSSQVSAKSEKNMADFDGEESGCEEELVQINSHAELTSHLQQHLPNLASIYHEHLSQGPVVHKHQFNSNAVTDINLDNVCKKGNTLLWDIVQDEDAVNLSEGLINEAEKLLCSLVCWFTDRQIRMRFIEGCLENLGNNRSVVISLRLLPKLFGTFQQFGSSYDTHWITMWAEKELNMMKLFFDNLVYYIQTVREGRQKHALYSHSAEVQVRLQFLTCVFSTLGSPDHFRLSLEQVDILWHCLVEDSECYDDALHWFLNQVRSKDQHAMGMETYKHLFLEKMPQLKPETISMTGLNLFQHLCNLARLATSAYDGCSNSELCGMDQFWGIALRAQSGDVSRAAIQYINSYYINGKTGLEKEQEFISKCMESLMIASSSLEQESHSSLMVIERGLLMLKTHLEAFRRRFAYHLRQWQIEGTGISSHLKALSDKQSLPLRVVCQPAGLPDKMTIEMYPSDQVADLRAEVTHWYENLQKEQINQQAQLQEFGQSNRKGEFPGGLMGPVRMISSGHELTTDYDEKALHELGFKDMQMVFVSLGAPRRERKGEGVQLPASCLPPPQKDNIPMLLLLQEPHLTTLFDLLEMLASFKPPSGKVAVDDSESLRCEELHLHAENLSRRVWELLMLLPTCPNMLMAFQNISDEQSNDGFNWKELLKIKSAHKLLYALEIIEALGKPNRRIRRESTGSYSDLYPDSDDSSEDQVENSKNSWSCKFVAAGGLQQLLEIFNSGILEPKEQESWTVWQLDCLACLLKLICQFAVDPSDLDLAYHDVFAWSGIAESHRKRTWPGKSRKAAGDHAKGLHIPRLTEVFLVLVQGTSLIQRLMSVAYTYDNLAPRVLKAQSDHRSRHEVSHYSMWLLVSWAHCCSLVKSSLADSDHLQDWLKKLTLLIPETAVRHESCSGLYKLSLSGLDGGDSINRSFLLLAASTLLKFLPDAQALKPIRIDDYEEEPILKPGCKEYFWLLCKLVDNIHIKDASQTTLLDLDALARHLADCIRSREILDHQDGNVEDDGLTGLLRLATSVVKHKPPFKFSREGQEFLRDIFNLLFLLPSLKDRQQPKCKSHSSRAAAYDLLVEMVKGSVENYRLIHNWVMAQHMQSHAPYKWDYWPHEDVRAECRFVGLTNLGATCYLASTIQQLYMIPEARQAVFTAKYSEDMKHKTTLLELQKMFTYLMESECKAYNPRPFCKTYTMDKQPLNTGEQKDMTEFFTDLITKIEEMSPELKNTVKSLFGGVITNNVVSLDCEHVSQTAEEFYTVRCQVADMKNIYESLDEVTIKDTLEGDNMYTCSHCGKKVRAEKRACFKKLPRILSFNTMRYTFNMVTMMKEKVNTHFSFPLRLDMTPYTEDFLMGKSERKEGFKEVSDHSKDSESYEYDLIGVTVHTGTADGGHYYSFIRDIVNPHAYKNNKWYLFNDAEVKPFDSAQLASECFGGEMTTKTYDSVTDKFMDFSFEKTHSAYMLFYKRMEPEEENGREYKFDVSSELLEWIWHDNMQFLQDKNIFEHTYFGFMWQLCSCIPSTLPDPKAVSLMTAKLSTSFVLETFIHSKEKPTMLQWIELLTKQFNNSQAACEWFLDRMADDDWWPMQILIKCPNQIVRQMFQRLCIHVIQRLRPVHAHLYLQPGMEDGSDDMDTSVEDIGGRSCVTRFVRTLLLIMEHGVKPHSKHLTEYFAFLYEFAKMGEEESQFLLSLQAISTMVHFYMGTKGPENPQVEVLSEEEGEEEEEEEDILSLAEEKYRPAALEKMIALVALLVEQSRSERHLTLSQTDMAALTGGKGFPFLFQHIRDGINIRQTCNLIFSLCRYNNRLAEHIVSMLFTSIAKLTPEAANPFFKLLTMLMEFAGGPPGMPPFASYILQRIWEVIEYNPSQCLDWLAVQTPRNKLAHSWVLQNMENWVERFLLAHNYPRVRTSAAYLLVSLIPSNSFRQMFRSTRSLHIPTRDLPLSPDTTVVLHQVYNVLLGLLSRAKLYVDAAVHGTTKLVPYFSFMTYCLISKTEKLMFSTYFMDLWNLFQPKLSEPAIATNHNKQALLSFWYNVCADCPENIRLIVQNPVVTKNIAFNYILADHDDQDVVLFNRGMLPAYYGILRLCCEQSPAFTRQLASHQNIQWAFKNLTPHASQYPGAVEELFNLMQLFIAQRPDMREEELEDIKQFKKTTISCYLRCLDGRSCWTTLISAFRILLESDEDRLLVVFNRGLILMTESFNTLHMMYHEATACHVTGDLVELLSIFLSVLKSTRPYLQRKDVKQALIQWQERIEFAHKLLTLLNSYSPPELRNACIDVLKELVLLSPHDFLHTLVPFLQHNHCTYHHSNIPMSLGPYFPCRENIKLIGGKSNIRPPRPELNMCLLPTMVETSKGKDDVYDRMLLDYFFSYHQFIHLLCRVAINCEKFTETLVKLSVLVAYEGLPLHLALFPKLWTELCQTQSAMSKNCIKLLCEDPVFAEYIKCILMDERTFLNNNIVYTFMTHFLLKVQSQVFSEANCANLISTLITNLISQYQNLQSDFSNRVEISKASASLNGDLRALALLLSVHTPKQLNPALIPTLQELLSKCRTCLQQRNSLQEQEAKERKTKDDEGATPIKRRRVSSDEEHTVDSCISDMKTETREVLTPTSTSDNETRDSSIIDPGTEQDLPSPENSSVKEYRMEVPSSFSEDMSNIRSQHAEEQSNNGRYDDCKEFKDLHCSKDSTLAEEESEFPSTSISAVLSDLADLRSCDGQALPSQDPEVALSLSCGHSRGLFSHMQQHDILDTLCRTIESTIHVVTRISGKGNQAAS

O=C(CCl)NCc1ccc(N2CCOCC2)nc1
inactive: [1] -0.0991 | [2] -0.161 | [3] -0.0678 | [4] -0.00187 | [5] 0.0133
